Among the data in PubChem BioAssay (Tox21) are Potency and activity change, negative = inhibition values, retold here.

Inconclusive results are not listed. A call without a number means that no potency is given here. Activity calls are given as the source filed them. Calls come from the whole dose curve; as a rule, active = well fitted inhibition curve with a large enough effect in the repeat runs; inconclusive = weak or mixed curves; inactive = flat fitted curve, though single readings scatter.
Potency is the fitted concentration of half-maximal effect.

Sequence of Voltage-gated inwardly rectifying potassium channel KCNH2 (Homo sapiens) (Q12809 whole entry, looked up): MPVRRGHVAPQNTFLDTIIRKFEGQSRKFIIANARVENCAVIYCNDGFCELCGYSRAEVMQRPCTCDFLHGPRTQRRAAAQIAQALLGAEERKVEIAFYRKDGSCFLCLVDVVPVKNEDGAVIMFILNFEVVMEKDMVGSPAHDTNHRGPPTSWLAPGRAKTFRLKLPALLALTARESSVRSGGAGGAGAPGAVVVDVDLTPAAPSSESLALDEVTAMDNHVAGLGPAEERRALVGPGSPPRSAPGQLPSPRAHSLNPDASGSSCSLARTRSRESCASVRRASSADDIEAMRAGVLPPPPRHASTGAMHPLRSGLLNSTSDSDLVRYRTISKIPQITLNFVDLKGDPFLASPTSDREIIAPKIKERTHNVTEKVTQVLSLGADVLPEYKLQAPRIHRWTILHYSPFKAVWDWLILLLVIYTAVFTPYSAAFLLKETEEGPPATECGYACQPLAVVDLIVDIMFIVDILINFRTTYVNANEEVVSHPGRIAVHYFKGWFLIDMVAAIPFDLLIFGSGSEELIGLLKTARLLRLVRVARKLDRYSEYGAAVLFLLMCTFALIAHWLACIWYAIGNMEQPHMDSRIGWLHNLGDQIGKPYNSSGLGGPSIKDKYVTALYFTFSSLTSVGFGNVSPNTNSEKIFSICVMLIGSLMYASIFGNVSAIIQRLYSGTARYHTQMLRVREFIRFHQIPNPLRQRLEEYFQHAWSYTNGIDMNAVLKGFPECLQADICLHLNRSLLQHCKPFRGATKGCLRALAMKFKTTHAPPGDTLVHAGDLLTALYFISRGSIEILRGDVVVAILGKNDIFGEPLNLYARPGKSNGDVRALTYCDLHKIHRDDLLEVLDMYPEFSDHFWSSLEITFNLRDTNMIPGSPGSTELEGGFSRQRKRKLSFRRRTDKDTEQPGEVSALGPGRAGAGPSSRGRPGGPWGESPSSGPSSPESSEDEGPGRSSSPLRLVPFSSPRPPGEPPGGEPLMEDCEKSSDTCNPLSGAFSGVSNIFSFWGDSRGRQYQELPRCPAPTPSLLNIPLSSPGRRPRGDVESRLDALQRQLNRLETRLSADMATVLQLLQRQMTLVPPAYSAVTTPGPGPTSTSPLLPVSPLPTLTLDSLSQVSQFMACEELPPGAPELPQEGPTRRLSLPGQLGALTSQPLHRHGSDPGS

The target of this assay is Voltage-gated inwardly rectifying potassium channel KCNH2 (Homo sapiens) (UniProt Q12809). Description: Human Ether-a-go-go-Related Gene (hERG) channel small molecule antagonists: fluorescence cell-based qHTS assay (AID 1671200). Note: nearly all actives have a fitted effect of over 50% in size. Particulars: hERG-U2OS cells, FluxOR thallium flux fluorescence; series mostly up to 76.8 µM. An excerpt:
National Center for Advancing Translational Sciences [NCATS]
U.S. Environmental Protection Agency [EPA]
National Institutes of Environmental Health Sciences [NIEHS]
National Toxicology Program [NTP]
U.S. Food and Drug Administration [FDA]
Mutations in the hERG channel cause Long QT (LQT) syndrome. LQT syndrome is a cardiac disorder which can cause ventricle arrhythmia and sudden death. Additionally, compounds which block the hERG channel can cause acquired LQT syndrome. Several FDA approved drugs have been removed from the market due to their hERG blocking activity. A cell-based hERG channel inhibition assay can be used to screen chemical compounds that inhibit hERG channel. This assay measures hERG channel activity using thallium ions as surrogate ions to measure potassium into the cells.
Tox21 Assay Protocol Summary:
hERG-U2OS cells were resuspended in culture medium and dispensed into 1536-well, black wall/clear-bottom plates at 1000cells/well/3uL using a Multidrop Combi dispenser (Thermo Fisher, Waltham, MA). After plates were incubated at 37 C overnight, 3 uL of Loading Buffer provided by FluxOR II Potassium Ion Channel Assay kit (Thermo, Carlsbad, CA) was added to each well. The assay plates were then incubated at room temperature in the dark for 1h. […] After the assay plates were incubated at room temperature for 10 min, 1 uL of Stimulus Buffer provided by FluxOR II Potassium Ion Channel Assay kit was added into each well and fluorescence intensity (480nm excitation/540nm emission) was continuously measured for 2 min at 1 second intervals using a Functional Drug Screening System (FDSS) 7000EX kinetic plate reader (Hamamatsu, Japan).
A general note: Block of hERG is tested as a sign of cardiac risk.
In the case of `CCN[C@H](C)Cc1cccc(C(F)(F)F)c1`, the Potency result is “inactive”.

For `CCSC(=O)Cl`, the Potency result is “inactive”.

For the molecule `CCOC(=O)CC(SP(=S)(OC)OC)C(=O)OCC` (stereo not given), the Potency result was “inactive”.

For `Cn1c(N)nc2c3cccnc3ccc21`, the Potency entry is “inactive”.

For the molecule `C1CN2CCC1CC2`, the Potency entry was “inactive”.

Consider `C#CC(C)(C)O`, for which the Potency result is “inactive”.

As for `CCC(=O)OC1(c2ccccc2)CCN(C)CC1`, the Potency entry was “inactive”.

For `CCC1(c2cccc(O)c2)CCCCN(C)C1` (stereo not given), the Potency result was “inactive”.

As to `O=C(O)C(Br)(Br)Br`, the Potency result is “inactive”.

With `CCc1ccc(C2CCNCC2)cc1`, the Potency result is “inactive”.

Take `CCNc1nc(NCC)nc(SC)n1`: the Potency entry was “inactive”.

`CNC(=O)Oc1cc(C)c(N(C)C)c(C)c1`: the Potency result is “inactive”.

In the case of `COc1cccc(C=O)c1`, the Potency entry is “inactive”.

For `CCCOc1nn(C(=O)NS(=O)(=O)c2ccccc2C(=O)OC)c(=O)n1C`, the Potency result is “inactive”.

On to `N=C(N)[Se]`, for which the Potency result is “inactive”.

With `CC(C)(C)C(=O)C(Cl)Cl`, the Potency entry is “inactive”.

Turning to `O=C(CCl)NCO`, the Potency result is “inactive”.

Take `C(COCC1CO1)OCC1CO1` (stereo not given): the Potency entry was “inactive”.

In the case of `Cl/C=C/CCl`, the Potency entry was “inactive”.

As for `CC[C@H](O)C(C[C@H](C)N(C)C)(c1ccccc1)c1ccccc1`, the Potency entry was “inactive”.

In the case of `COC(=O)c1ccc(CBr)cc1`, the Potency entry is “inactive”.

Regarding `CCC(C(N)=O)N1CCCC1=O` (stereo not given), the Potency entry is “inactive”.

For the molecule `NCC1(CC(=O)O)CCCCC1`, the Potency entry was “inactive”.

`CNC(=O)NC(O)C(Cl)(Cl)Cl` (stereo not given): the Potency result was “inactive”.

In the case of `O=P(O)(O)c1ccccc1`, the Potency result is “inactive”.

Regarding `CCN(CCO)CCO`, the Potency entry was “inactive”.

As to `Brc1c(Br)c(Br)c(Br)c(Br)c1Br`, the activity change, negative = inhibition is 19.9% [at 6.97 µM] (inactive).

With `CC(Cl)(Cl)Cl`, the Potency result was “inactive”.

As to `CC(Cc1ccccc1)NCCCCl` (stereo not given), the Potency is 15.1 µM (active).

With `ClC1=C(Cl)C2(Cl)C(CBr)CC1(Cl)C2(Cl)Cl` (stereo not given), the Potency entry is “inactive”.

On to `O=C1CCCCC1Cl` (stereo not given), for which the Potency entry was “inactive”.

As to `C=C1CC[C@@]2(O)[C@H]3Cc4ccc(O)c5c4[C@@]2(CCN3CC2CC2)[C@H]1O5`, the Potency result is “inactive”.

Turning to `COP(=O)(O)OC`, the Potency result is “inactive”.

`O=[N+]([O-])CCO`: the Potency result is “inactive”.

Regarding `[P]#[In]`, the Potency result is “inactive”.

Consider `C/C=C/CC#N`, for which the Potency entry was “inactive”.

For `COc1ccc(C=O)cc1O`, the Potency result was “inactive”.

On to `ClCC1CO1` (stereo not given), for which the Potency entry was “inactive”.

`CCCC[N+](=O)[O-]`: the Potency entry is “inactive”.

`CN=CNc1ccc(C)cc1C`: the Potency result was “inactive”.
